Results filed as inconclusive are left out. A call without a number means that no potency is given here. Active and inactive are the calls of the source. Unless noted, calls follow the shape of the dose curve; as a rule, active = well fitted curve in the direction sought with a large enough effect; inconclusive = small, poorly fitted or top-dose-only effect, or another doubt; inactive = no such curve, though single readings can be large; an effect the other way counts as inactive or inconclusive.
How the values were obtained:
[1] = biological target: Aldehyde dehydrogenase, mitochondrial (Homo sapiens) (UniProt P05091); experiment: qHTS for Inhibitors of the Aldehyde Dehydrogenase Family (ALDH2) Confirmatory screens (AID 2061303; active = well fitted inhibition curve with a large enough effect; title and protocol of this record describe different tests; also: nearly all actives have a fitted effect of over 45% in size)
[2] = qHTS for Inhibitors of the Aldehyde Dehydrogenase Family (ALDH1A2, ALDH1A3, ALDH2, ALDH3A1) (AID 2061307); also: nearly all actives have a fitted effect of over 50% in size; as to potency: test system not described further here
[3] = biological target: Aldehyde dehydrogenase, mitochondrial (Homo sapiens) (UniProt P05091); experiment: qHTS for Inhibitors of the Aldehyde Dehydrogenase Family (ALDH2) Primary screen (AID 2061308); also: nearly all actives have a fitted effect of over 55% in size
[4] = biological target: Retinaldehyde dehydrogenase 3 (Homo sapiens) (UniProt P47895); experiment: qHTS for Inhibitors of the Aldehyde Dehydrogenase Family (ALDH1A3) Confirmatory screens (AID 2061311); also: nearly all actives have a fitted effect of over 60% in size
[5] = biological target: Retinal dehydrogenase 2 (Homo sapiens) (UniProt O94788); experiment: qHTS for Inhibitors of the Aldehyde Dehydrogenase Family (ALDH1A2) Confirmation screens (AID 2061314); also: nearly all actives have a fitted effect of over 65% in size
[6] = biological target: Retinaldehyde dehydrogenase 3 (Homo sapiens) (UniProt P47895); experiment: qHTS for Inhibitors of the Aldehyde Dehydrogenase Family (ALDH1A3) Primary screen (AID 2061315)
[7] = biological target: Aldehyde dehydrogenase 1A1 (Homo sapiens) (UniProt P00352); experiment: qHTS for Inhibitors of the Aldehyde Dehydrogenase Family (ALDH1A1) Confirmatory screens (AID 2061316); also: nearly all actives have a fitted effect of over 65% in size
Potency is read from the fitted curve at half-maximal effect.

Row | SMILES | Potency [1] | Potency [2] | Potency [3] | Potency [4] | Potency [5] | Potency [6] | Potency [7]
1 | N#Cc1ccc(-c2ccc(C3Nc4ccccc4C(=O)N3O)o2)cc1 (stereo not drawn) | 1.26 µM (active) | 3.18 µM (active) | 1.26 µM (active) | 5.04 µM (active) | 3.18 µM (active) | inactive | 3.57 µM (active)
2 | Cc1cc(N2C(=O)c3ccccc3C2=O)n[nH]1 | inactive | inactive | inactive | inactive | inactive | inactive | inactive
3 | COc1ccc(N2Cc3cccc(C(=O)O)c3C2=O)c(OC)c1 | inactive | inactive | inactive | inactive | inactive | inactive | inactive
4 | Cc1ccccc1C[C@H](C(=O)O)N1C(=O)c2ccc(C(=O)O)cc2C1=O | inactive | inactive | inactive | inactive | inactive | inactive | inactive
5 | COc1cc(NS(=O)(=O)c2ccc([N+](=O)[O-])cc2)c2ncccc2c1 | 7.08 µM (active) | 0.712 µM (active) | 20 µM (active) | 10 µM (active) | 3.16 µM (active) |  | 5.65 µM (active)
6 | Cc1cc(C)nc(NC(=S)N2CCN(c3ccc4ccccc4c3)CC2)c1 | 11.3 µM (active) | 3.55 µM (active) | 11.2 µM (active) | 7.12 µM (active) | 12.7 µM (active) |  | 2.83 µM (active)
7 | COc1ccc(C[C@@H](NS(=O)(=O)c2ccc(C(=O)O)cc2)C(=O)O)cc1 | inactive | inactive | inactive | inactive | inactive | inactive | inactive
8 | CCc1nnc(-c2cnn(C)c2N)n1CCCn1ccnc1 | inactive | inactive | inactive | inactive | inactive | inactive | inactive
9 | O=C(NCCN1CCCC1)[C@H](Cc1ccc(OS(=O)(=O)c2cccc3cnccc23)cc1)NS(=O)(=O)c1cccc2cnccc12 | inactive | inactive | inactive | inactive |  | inactive | 
10 | Cc1ccc(OCCn2c(CCNC(=O)c3cccnc3)nc3ccccc32)cc1 | inactive | inactive | inactive |  | inactive | inactive | inactive
11 | FC(F)(F)c1ccccc1-c1nc(NCc2ccc(Cl)cc2)c2ccccc2n1 | inactive | inactive | inactive | inactive |  | inactive | inactive
12 | O=S1(=O)N=C(Oc2ccccc2F)c2ccccc21 | inactive | inactive | inactive |  | inactive | inactive | 
13 | COc1cc(/C=C/C(=O)OC[C@H]2O[C@@H](OC3OC=C(C(=O)O)C4C(O)CC(C)(O)C34)[C@H](O)[C@@H](O)[C@@H]2O)cc(OC)c1O (stereo partly drawn) | inactive | inactive | inactive |  | inactive |  | 
14 | O=C1CC(c2ccccc2)Cc2[nH]c(=O)c(-c3nc(-c4ccc(F)cc4)cs3)cc21 (stereo not drawn) | inactive | inactive | inactive |  | inactive | inactive | 
15 | CN1CCN(C2CCN(Cc3ccc(O)c4ncccc34)CC2)CC1 | inactive | inactive | inactive |  | inactive |  | 
16 | Cc1cc(C)cc(C(=O)NOCCCCCC(=O)NO)c1 | inactive | inactive | inactive |  | inactive | 6.31 µM (active) | 
17 | CC(C)c1ccccc1-c1nc2c(c(NCc3ccc(-c4cccnc4)cc3)n1)CCNC2 | inactive | inactive | inactive |  | inactive | inactive | inactive
18 | O=C(c1ccccc1)N1CCN(c2nc(-c3ccc(Br)cc3)cs2)CC1 | 15.8 µM (active) | 15.8 µM (active) | inactive |  | inactive | inactive | 
19 | NC1CCN(c2nc(-c3ccc(Br)cc3)cs2)CC1 | inactive | inactive | inactive |  | inactive | inactive | inactive
20 | CCc1c(C)sc(NC(=O)C2CCCCC2C(=O)O)c1C(N)=O (stereo not drawn) | inactive | inactive | inactive |  | inactive | inactive | 
21 | O=C1c2ccccc2NC(c2ccc(Br)o2)N1O (stereo not drawn) | 5.04 µM (active) | 10.1 µM (active) | 1.41 µM (active) | 7.12 µM (active) |  |  | 1.79 µM (active)
22 | Cc1ccc(NS(=O)(=O)c2ccc3c(c2)CC(=O)N3)cc1C | inactive | inactive | inactive | inactive |  | inactive | 1.59 µM (active)
23 | COc1ccc(CN(Cc2ccccc2)C(=O)c2ccccc2O)cc1 | inactive | inactive | inactive |  | inactive | inactive | 
24 | O=c1c2ccccc2nc2sc(Nc3cccc(N4CCNCC4)c3)nn12 | inactive | inactive | inactive |  | 10.1 µM (active) | inactive | 12.7 µM (active)
25 | Cc1cccc(-n2cnc3cc(C(=O)N4CCCC(C)(C)C4)ccc32)c1 | inactive | inactive | inactive |  | inactive | inactive | 
